# Laboratory results taken from PubChem BioAssay AID588397 (National Center for Advancing Translational Sciences (NCATS), 2011).
# Out of some 1,300 compounds screened, about 1,000 (77%) were called active. Inconclusive results (about 7%) are left out. Calls come from the whole dose curve; as a rule, active = well fitted inhibition curve with a large enough effect; inconclusive = small, poorly fitted or top-dose-only effect; inactive = no such curve, though single readings can be large or run the other way. The set was probably picked from earlier hits. This is one part of the list.
# Assay: qHTS of small molecules that selectively kill Giardia lamblia: Hit Validation.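 Note: viability measured as ATP content by luminescence so killing lowers signal; trophozoites exposed to compounds for 48 h anaerobically at 37 °C; nearly all actives have a fitted effect of over 65% in size.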
# Conditions: Giardia lamblia trophozoite viability, dose-response; series mostly up to 38.3 µM
# How it was run: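 Viability, read as ATP luminescence: trophozoites at 100 cells/well, compound added, 48 hrs anaerobic at 37 deg C, then 15-30 min room-temperature development before reading.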
# Potency is the fitted concentration of half-maximal effect.
row,SMILES,Potency
1,O=C(Cc1csc(Nc2nc(=S)[nH]c3ccccc23)n1)NCCCN1CCN(c2ccccc2F)CC1,14500 nM (active)
2,Cc1ccc(OCC(=O)N(C)CC(=O)Nc2ccc(Cl)c(C(F)(F)F)c2)c([N+](=O)[O-])n1,5790 nM (active)
3,O=C(Nc1cccc(NC(=O)c2ccc([N+](=O)[O-])o2)c1)c1ccco1,729 nM (active)
4,FC(F)(F)c1ccc2c(c1)N1CCCC1CN2 (stereo unspecified),1450 nM (active)
5,CCCOc1ccc(CCC(=O)N/N=C/c2ccc([N+](=O)[O-])o2)cc1,729 nM (active)
6,O=C(N/N=C/c1ccc([N+](=O)[O-])s1)c1ccccc1Br,1630 nM (active)
7,Cc1nn(-c2nc3ccccc3[nH]2)c(=O)c2ccccc12,230 nM (active)
8,CC(C)C[C@H](NC(=O)c1[nH]cnc1C(=O)N[C@H](C)c1ccccc1)C(=O)OCc1ccccc1,inactive
9,Cc1cnc([N+](=O)[O-])n1CCOC(=O)NC(=O)c1ccc(F)cc1,1160 nM (active)
10,CCN(CC)C(=O)CSc1nnc2nnc3cc(Cl)ccc3n12,1300 nM (active)
11,Cc1ccc(-c2nc3ncccc3o2)cc1NC(=O)c1ccc([N+](=O)[O-])o1,918 nM (active)
12,COc1cc2c(cc1OC)-c1c(OC)c(OC)cc3ccnc(c13)C2=O,579 nM (active)
13,O=C(Nc1ccc(-c2nc3ncccc3o2)cc1)c1ccc([N+](=O)[O-])o1,1300 nM (active)
14,Cn1c([N+](=O)[O-])cnc1COC(N)=O,1160 nM (active)
15,Cc1ccc(C(CC(=O)O)NC(=O)c2ccc(S(=O)(=O)N3CC(C)OC(C)C3)cc2)cc1 (stereo unspecified),inactive
16,O=C(N/N=C/c1ccc([N+](=O)[O-])o1)c1cn2ccc3ccccc3c2n1,918 nM (active)
17,CSc1cccc(NS(=O)(=O)c2cn(C)cn2)c1,inactive
18,O=[N+]([O-])c1ccc(/C=N/Nc2ncccc2[N+](=O)[O-])s1,2310 nM (active)
19,CCOc1ccccc1NS(=O)(=O)c1c[nH]c(C(=O)OC)c1,inactive
20,CN(C)CCCN(C(=O)c1cc2cc([N+](=O)[O-])ccc2s1)c1nc2cc3c(cc2s1)OCCO3,1630 nM (active)
21,O=[N+]([O-])c1ccc(N=NN(CCO)CCO)cc1,3260 nM (active)
22,COc1ccc(C(=S)NC2CCCCC2)cc1,1030 nM (active)
23,CN(C)S(=O)(=O)c1cccc(C(=O)NCCNC(=O)c2cccc(S(=O)(=O)N(C)C)c2)c1,inactive

row,SMILES,Potency
1,Cc1[nH]n(S(=O)(=O)c2ccccc2)c(=O)c1N=Nc1cccc(Cl)c1,4600 nM (active)
2,Cc1ccc(S(=O)(=O)CC(=O)Nc2ncc([N+](=O)[O-])s2)cc1,579 nM (active)
3,CC12CCC(C(=O)Nc3ncc([N+](=O)[O-])s3)(OC1=O)C2(C)C (stereo unspecified),206 nM (active)
4,O=C(Nc1ccccc1N1CCOCC1)c1ccc([N+](=O)[O-])s1,2050 nM (active)
5,O=c1c2ccccc2sc2ccc(C#CC3(O)CCCCC3)cc12,650 nM (active)
6,O=C1c2ccccc2C(=O)c2c1ccc1c(=O)n(C3CCCCC3)[nH]c21,2310 nM (active)
7,Cc1nc2ccccc2n1/N=C/c1ccc([N+](=O)[O-])s1,1630 nM (active)
8,O=[N+]([O-])c1nn(-c2ccc(Cl)cc2)n(O)c1=NCc1ccccc1,9180 nM (active)
9,O=C(COC(=O)c1ccccc1)Nc1ncc([N+](=O)[O-])s1,3650 nM (active)
10,Cc1ccc(NC(=S)N/N=C/c2ccc([N+](=O)[O-])s2)cc1,2310 nM (active)
11,Cc1ccc(-c2cnc3cc(C)nn3c2)cc1,5790 nM (active)
12,CCC12CN3CC(CC)(CN(C1)C3c1ccc([N+](=O)[O-])o1)C2=O (stereo unspecified),4100 nM (active)
13,O=C(c1ccc(CSc2nc3ccncc3[nH]2)cc1)N1CCCCCC1,1160 nM (active)
14,CCOC(=O)c1c(C)[nH]c2c1-c1ccccc1C(=O)C2=O,4100 nM (active)
15,O=C(Nc1ncc([N+](=O)[O-])s1)c1ccc2c(c1)OCO2,259 nM (active)
16,COc1ccc(C(=O)CC(SCC(NC(C)=O)C(=O)O)c2ccc(Cl)cc2)cc1OC (stereo unspecified),13000 nM (active)
17,O=C(NC12CC3CC(CC(C3)C1)C2)c1ccc([N+](=O)[O-])o1,1030 nM (active)
18,N/C(=N\c1nc2ccccc2o1)NC(=O)C(Cc1ccccc1)N1C(=O)c2ccccc2C1=O (stereo unspecified),1830 nM (active)
19,CCc1nc2cc([N+](=O)[O-])c([N+](=O)[O-])cc2[nH]1,6500 nM (active)
20,Cc1cc(C(=O)N/N=C/c2ccc([N+](=O)[O-])o2)c(C)o1,579 nM (active)
21,Cc1ccc(NCC(=O)N/N=C\c2ccc([N+](=O)[O-])o2)cc1,650 nM (active)
22,CC(NC(=O)c1ccc([N+](=O)[O-])o1)C1CC2CCC1C2 (stereo unspecified),1450 nM (active)
23,N#C/C(=C\c1ccc(O)c([N+](=O)[O-])c1)c1nc2ccccc2s1,1830 nM (active)
